Results filed as inconclusive are left out. The source made the active and inactive calls. Calls follow the shape of the dose curve; as a rule, active = well fitted curve in the direction sought with a large enough effect; inconclusive = small, poorly fitted or top-dose-only effect, or another doubt; inactive = no such curve, though single readings can be large or run the other way.

This test can be described thus: qHTS Assay for Lipid Storage Modulators: CytotoxicityAssay against Probe and Analogs. Conditions: 3T3-L1 adipocytes cytotoxicity, imaging cell count; series mostly up to 20 µM; activity change, negative = cytotoxicity: at the top concentration. The source says: Storing lipids as a reservoir for energy or the anabolism of elementary metabolites is a common feature of probably all cells and is conserved from bacteria to humans. The universal cellular lipid storage organelle is the so-called lipid storage droplet (LD). Although ubiquitous, LDs share a simple structure composed of a hydrophobic core that harbors the storage lipids, which is shielded by a droplet-specific phospholipid monolayer to which proteins are attached. The current model of LD biogenesis involves an incorporation of the lipid core into the membrane leaflets of the endoplasmic reticulum (ER) followed by a subsequent budding-like maturation of a LD, which ultimately pinches off. Once released, LD volume can increase by localized lipogenesis or fusion of existing droplets. Storage lipids are re-mobilized enzymatically by lipase activity. Lipase regulation in the adipocyte is heavily studied and involves multiple components including catecholamine signaling, the LD-associated proteins Perilipin and comparative gene identification-58 (CGI-58) and at least two lipases named hormone sensitive lipase (HSL) and adipocyte triglyceride lipase (ATGL). LD regulation outside of the adipocyte is poorly understood and only few components are known. However, there is an urgent need to learn more about ectopic fat depots as mislocalized storage of lipids, for example in the liver or muscle, is an eminent health problem associated with insulin resistance or the metabolic syndrome. We developed a laser-scanning cytometer assay to enable 1,536-well screening and combined the results of the small molecules screen with an RNAi database based on lipid storage. In this assay we tested analogs of the probe in a cytotoxicity assay. NIH Molecular Libraries Probe Production Centers Network [MLPCN] NIH Chemical Genomics Center [NCGC] MLPCN Grant: MH085686 Assay Submitter (PI): Mathias Beller, Max-Planck-Institut fur Biophysikalische Chemie
3T3-L1 cells were obtained from ATCC (CL-173). Pre-adipocyte medium (PM-1),differentiation medium (DM-2) and after adipocyte medium (AM-1) were purchased from Zen-Bio (# PM-1-L1, DM-2-L1, AM-1-L1). […] of PM-1containing 3,000 cells was dispensed into each well of a 96-well plate (Corning, #3340), and the assay plates were incubated at 37 °C, 95% humidity and 5% CO2 for 3-5 days. The differentiation of pre-adipocyte to adipocyte was induced by removing the pre-adipocyte medium and replacing with […] of differentiation medium. […] of compounds at different concentrations dissolved in differentiation medium were added to the assay plates, along with medium exchange for differentiation to test their effects on adipocyte differentiation. The final DMSO concentration was 0.5%. Triacsin C (Sigma-Aldrich T-4540), an inhibitor of long-chain fatty acyl CoA synthetase that blocks synthesis of triglycerides, was used as a positive control for lipid under-storage. After 3 days, differentiation medium was replaced with 200ul of adipocyte maintenance medium and assay plates were incubated for 4 days. Cells were then fixed using4% of paraformaldehyde in PBS for 30 minutes at room temperature, washed 3 times with PBS buffer. Finally, the cells were stained using […] of PBS containing BODIPY lipid dye 493/530 (1:2000 -, Life Technologies, # D-3922), Hoechst 33342 (1:1000, Life Technologies, #H3570) and CellMask deep red dye (1:10,000 , Life Technologies, #H32721). Images were acquired using InCell 2000 (GE), number of cells, number of lipids, size of lipids and cells were analysis using GE Investigator software.
Turning to `CCOc1ccc(CCNC(=O)c2cc3sccc3n2Cc2ccc(F)cc2F)cc1OCC`, the “activity change, negative = cytotoxicity” value is 10% (inactive).
As to `CCOc1ccc(CCNC(=O)c2cc3ccccc3n2Cc2ccccn2)cc1OCC`, the “activity change, negative = cytotoxicity” value is 0.909% (inactive).
Take `CCOC(=O)C1CCN(C(=O)C2(NC(=O)Nc3ccccc3Cl)CCCC2)CC1`: the “activity change, negative = cytotoxicity” value is -14.5% (inactive).
For the compound `CCOc1ccc(CCNC(=O)c2cc3ccccc3n2Cc2cccc(C)n2)cc1OCC`, the “activity change, negative = cytotoxicity” value was -10.5% (inactive).
Take `CCOc1ccc(CCNC(=O)c2cc3sccc3n2CCN(C)C)cc1OCC`: the “activity change, negative = cytotoxicity” value is -2.7% (inactive).
With `CCOc1ccc(CCNC(=O)c2cc3ccccc3n2CCN2CCOCC2)cc1OCC`, the “activity change, negative = cytotoxicity” value was 6.45% (inactive).
Then `CCOc1ccc(CCNC(=O)c2cc3ncccc3n2Cc2cccc(C)n2)cc1OCC`, with -10.5% (inactive); and `CCOc1ccc(CCNC(=O)c2cc3cccnc3n2Cc2cccc(C)n2)cc1OCC`, with -0.901% (inactive).

For the origin of these results see PubChem BioAssay AID686935 (National Center for Advancing Translational Sciences (NCATS), 2013).
